Test results: PubChem BioAssay AID504832 (National Center for Advancing Translational Sciences (NCATS), 2011)
Hit rate of the full screen: of about 310,000 compounds, about 18,000 (5.8%) were called active. Entries that show only a call come without a potency. Not shown: some 22% with an inconclusive outcome. The call rests on the fitted dose curve; in most records, active means well fitted inhibition curve with a large enough effect; inconclusive means small, poorly fitted or top-dose-only effect, or another doubt; inactive means no such curve, though single readings can be large or run the other way. This excerpt belongs to a sample that is enriched for actives.

assay: Primary qHTS for delayed death inhibitors of the malarial parasite plastid, 48 hour incubation; conditions: P. falciparum luciferase growth in erythrocytes; series mostly up to 28.7 µM
Outline: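 Luminescence readout; reporter = integrated firefly luciferase in P. falciparum. RBC culture at 2% hematocrit, 0.1% parasitemia final, 37 C/5% CO2; decreased signal taken as growth inhibition.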
Potency means the concentration at half of the fitted maximal effect.

Question: For `COc1ccc(NC(=O)C2=C(C)NC(=O)NC2c2ccccc2[N+](=O)[O-])cc1` (configuration not stated), which Potency is on record?
Answer: Its Potency is “inactive”.

Question: For `COc1ccccc1C(C)NC(=O)Cc1ccsc1` (configuration not stated), which Potency is on record?
Answer: The Potency was “inactive”.

Question: With `CCCCNC(=O)C1CCCN(S(=O)(=O)c2ccc(S(=O)(=O)NCC(C)C)cc2)C1` (configuration not stated) as the molecule, how does the Potency read?
Answer: The Potency was “inactive”.

Question: Which Potency does the source give for `Cc1ccc(NC(=O)OCCNC(=O)c2ccncc2)cc1` here?
Answer: The Potency was “inactive”.

Question: For `O=S(=O)(Nc1ccc(-c2ccc(N3CCOCC3)nn2)cc1)c1cc(Cl)ccc1Cl`, which Potency is on record?
Answer: Its Potency is “inactive”.

Question: For `O=C(CSCc1ccccc1)Nc1ccccc1`, which Potency is on record?
Answer: The Potency was “inactive”.

Question: With `COC(=O)c1ccc(CN2CCN(CCCc3ccccc3)C(CCO)C2)cc1` (configuration not stated) as the molecule, how does the Potency read?
Answer: The Potency was “inactive”.

Question: For `O=C(NC(=O)c1ccccc1)Nc1ccccc1O`, which activity change, negative = inhibition is on record?
Answer: The activity change, negative = inhibition was -2.78% [at 0.00184 µM] (inactive).

Question: With `COCCN1C=C2C(=O)C(C)(OC(=O)C3CCCC3)C(=O)C=C2C=C1c1ccsc1` (configuration not stated) as the molecule, how does the Potency read?
Answer: Its Potency is “inactive”.

Question: With `Cc1ccccc1CN1C[C@@H]2C[C@@H](c3cn(C)nc3-c3ccccc3)N3CCC[C@@]23C1=O` as the molecule, how does the Potency read?
Answer: The Potency was 6.57 µM (active).

Question: Which Potency does the source give for `CCC(C(=O)NCc1ccc(OC)cc1)n1nc(C)n2c(cc3occc32)c1=O` (configuration not stated) here?
Answer: Its Potency is “inactive”.

Question: With `COc1ccc(CCN2C(=O)c3[nH]nc(-c4ccccc4O)c3C2c2ccc(C)cc2)cc1OC` (configuration not stated) as the molecule, how does the Potency read?
Answer: The Potency was 9.28 µM (active).

Question: For `O=C(c1ccc(Cl)cc1)N1N=C(c2ccccn2)CC1(O)C(F)(F)F` (configuration not stated), which Potency is on record?
Answer: Its Potency is 4.65 µM (active).

Question: With `Cc1ccc(-c2nn(-c3ccccc3)cc2C(=O)NC2CCC(O)CC2)cc1` (configuration not stated) as the molecule, how does the Potency read?
Answer: The Potency was “inactive”.

Question: For `Cc1cc(NC(C)C)n2c(nc3ccccc32)c1C#N`, which Potency is on record?
Answer: The Potency was “inactive”.

Question: With `Cc1ccc(NC(=O)Nc2ccccc2)c(Br)c1` as the molecule, how does the Potency read?
Answer: Its Potency is “inactive”.

Question: With `Cc1ccccc1CN1CCN(CC(=O)NCc2ccccn2)C1=O` as the molecule, how does the Potency read?
Answer: The Potency was “inactive”.

Question: For `COc1ccc(CCN2CC(C(=O)NCCN3CCNC3=O)CCC2=O)cc1` (configuration not stated), which Potency is on record?
Answer: The Potency was “inactive”.

Question: With `COc1cc(/C=C/C(=O)O)cc(S(=O)(=O)Nc2ccccc2C(=O)NCCc2ccccc2)c1OC` as the molecule, how does the Potency read?
Answer: Its Potency is “inactive”.

Question: With `CCN(CC)c1ccc(NC(=O)CN2C(=O)NC3(CCc4ccccc43)C2=O)cc1` (configuration not stated) as the molecule, how does the Potency read?
Answer: Its Potency is “inactive”.

Question: For `COc1cc(NC(=O)N2CCOCC2)cc(OC)c1`, which Potency is on record?
Answer: The Potency was “inactive”.

Question: For `O=[N+]([O-])c1ccc(N=Cc2c(O)ccc3ccccc23)cc1`, which Potency is on record?
Answer: Its Potency is “inactive”.

Question: With `CN(CCc1ccccn1)C(=O)c1ccc(OC2CCN(CCc3ccccc3)CC2)cc1` as the molecule, how does the Potency read?
Answer: Its Potency is “inactive”.

Question: Which Potency does the source give for `O=C(Cc1cccs1)Nc1cccc(-c2nc3ccccc3[nH]2)c1` here?
Answer: Its Potency is “inactive”.

Question: Which Potency does the source give for `COc1ccc(CCNC(=O)COC(=O)Cc2cccc(F)c2)cc1` here?
Answer: Its Potency is “inactive”.

Question: Which Potency does the source give for `Clc1ccc(-n2nnnc2-c2cnc(-c3ccccn3)nc2-c2cccs2)cc1` here?
Answer: Its Potency is 3.7 µM (active).

Question: For `CC(=O)Nc1ccc(S(=O)(=O)NC2Cc3ccccc3C2)cc1`, which Potency is on record?
Answer: Its Potency is “inactive”.

Question: With `CCOC(=O)N1CCN(C(=O)c2ccc3c(c2)N(Cc2ccc(C)cc2)CCS3)CC1` as the molecule, how does the Potency read?
Answer: The Potency was 13.1 µM (active).

Question: With `COc1ccc(C(=O)CN2C(=O)NC3(CCc4ccccc43)C2=O)c(OC)c1` (configuration not stated) as the molecule, how does the Potency read?
Answer: Its Potency is “inactive”.

Question: Which Potency does the source give for `COC(=O)c1c(NC(=O)COc2ccc(Cl)cc2Cl)sc2c1CC(C)(C)NC2(C)C` here?
Answer: The Potency was 8.28 µM (active).

Question: For `CCC(=O)c1ccc(OC(=O)/C=C/c2cc(OC)c(OC)c(OC)c2)cc1`, which Potency is on record?
Answer: Its Potency is “inactive”.

Question: Which Potency does the source give for `Cc1ccc(C)c(NC(=S)NCC(c2cccnc2)N2CCOCC2)c1` (configuration not stated) here?
Answer: Its Potency is “inactive”.

Question: With `O=C(CN1CCCSc2ccccc21)N1CCN(S(=O)(=O)c2ccccc2)CC1` as the molecule, how does the Potency read?
Answer: The Potency was “inactive”.

Question: For `O=S(=O)(Nc1cccc(-c2ccc(N3CCOCC3)nn2)c1)c1ccc(Cl)c(Cl)c1`, which Potency is on record?
Answer: The Potency was “inactive”.

Question: With `COC(=O)c1ccc(CSc2ccc3nnc(-c4ccccc4)n3n2)o1` as the molecule, how does the Potency read?
Answer: The Potency was 10.4 µM (active).

Question: For `O=C(c1ccco1)N1CCN(C(=S)Nc2cc(F)cc(F)c2)CC1`, which Potency is on record?
Answer: The Potency was “inactive”.

Question: Which Potency does the source give for `O=c1c2c(nc3cc(-c4cccc(Cl)c4)[nH]n13)CCCC2` here?
Answer: Its Potency is “inactive”.

Question: Which Potency does the source give for `O=S(=O)(Nc1cc(Cl)ccc1N1CCOCC1)c1ccccc1Cl` here?
Answer: The Potency was 13.1 µM (active).

Question: For `OCC1(Cc2ccccc2C(F)(F)F)CCN(Cc2cccc3cnccc23)CC1`, which Potency is on record?
Answer: Its Potency is 11.7 µM (active).

Question: With `COc1ccc(N2CCN(c3ccc([N+](=O)[O-])cc3Cl)CC2)cc1` as the molecule, how does the Potency read?
Answer: Its Potency is “inactive”.

Question: With `CC(=O)NC(=O)c1ccccc1O` as the molecule, how does the Potency read?
Answer: The Potency was “inactive”.

Question: For `O=C(CSc1nnc(-c2cccs2)n1-c1ccccc1)N1CCN(C(=O)c2ccco2)CC1`, which Potency is on record?
Answer: The Potency was “inactive”.

Question: For `Cc1nc(Cl)cc(N/N=C/c2ccccc2)n1`, which Potency is on record?
Answer: Its Potency is “inactive”.

Question: For `COc1cccc(N(CC(=O)NC2CCCC2)C(=O)CCCC(=O)Nc2ccccn2)c1`, which Potency is on record?
Answer: Its Potency is “inactive”.

Question: For `CC(C)(C)C(=O)Nc1ccc(-c2cn3cccnc3n2)cc1`, which Potency is on record?
Answer: The Potency was “inactive”.

Question: For `O=C(Nc1ccc(S(=O)(=O)N2CCCCCC2)cc1)c1c(F)cccc1F`, which Potency is on record?
Answer: Its Potency is “inactive”.

Question: With `Cc1cc(NCc2ccco2)n2c(nc3ccccc32)c1C#N` as the molecule, how does the Potency read?
Answer: Its Potency is 4.15 µM (active).

Question: With `CCC(C)(C)NC(=O)C(c1ccc(O)cc1)N(C(=O)Cn1nnc2ccccc21)c1ccc(NC(C)=O)cc1` (configuration not stated) as the molecule, how does the Potency read?
Answer: Its Potency is 2.08 µM (active).

Question: With `Cc1cccc(OCC(=O)NCCNC(=O)c2cccnc2)c1` as the molecule, how does the Potency read?
Answer: The Potency was “inactive”.

Question: For `CCN(CC(=O)Nc1ccc(S(=O)(=O)N2CCCC2)cc1)CC(=O)Nc1cccc(OC)c1`, which Potency is on record?
Answer: Its Potency is “inactive”.

Question: Which Potency does the source give for `C=CCn1c(SCC(=O)NCCCO)nc2sc3c(c2c1=O)CCC3` here?
Answer: The Potency was “inactive”.

Question: Which Potency does the source give for `CS(=O)(=O)N(CC(=O)N1CCN(Cc2ccc3c(c2)OCO3)CC1)c1ccc2c(c1)OCO2` here?
Answer: The Potency was “inactive”.

Question: Which Potency does the source give for `CCOc1ccc(S(=O)(=O)N2CCCC(C(=O)N3CCC(C(N)=O)CC3)C2)cc1Cl` (configuration not stated) here?
Answer: Its Potency is “inactive”.

Question: For `CN1CCN(C(CNS(=O)(=O)c2cccs2)c2cccnc2)CC1` (configuration not stated), which Potency is on record?
Answer: The Potency was “inactive”.

Question: With `COc1ccc(S(=O)(=O)N2CCOCC2)cc1NC(=O)c1ccc(OCC(C)C)c(OC)c1` as the molecule, how does the Potency read?
Answer: The Potency was 9.28 µM (active).

Question: Which Potency does the source give for `Cc1c(C(=O)NC2CCCCC2)oc2ccccc12` here?
Answer: Its Potency is “inactive”.

Question: With `O=C(CSc1n[nH]c(-c2cccs2)n1)N1CCCCC1` as the molecule, how does the Potency read?
Answer: The Potency was “inactive”.

Question: Which Potency does the source give for `Cc1c(C=O)n(C)n(-c2ccccc2)c1=O` here?
Answer: The Potency was “inactive”.

Question: Which Potency does the source give for `COc1ccc(Cl)cc1NC(=O)c1cccc(N2C(=O)C3CC=CCC3C2=O)c1` (configuration not stated) here?
Answer: The Potency was “inactive”.

Question: With `O=S(=O)(Nc1cc(S(=O)(=O)N2CCOCC2)ccc1N1CCCC1)c1cccs1` as the molecule, how does the Potency read?
Answer: Its Potency is “inactive”.

Question: With `O=C(O)c1cccc2c1C(=O)N(C1CCCC1)C2` as the molecule, how does the Potency read?
Answer: Its Potency is “inactive”.

Question: Which Potency does the source give for `Cc1ccc(CN2CCN(Cc3cn(C)nc3-c3ccccc3)CC2CCO)o1` (configuration not stated) here?
Answer: The Potency was “inactive”.

Question: For `CCc1ccc(-c2nn(-c3ccccc3)cc2CSC(=N)N)cc1`, which Potency is on record?
Answer: Its Potency is 4.15 µM (active).

Question: With `C=CCn1c(=O)c(C(=O)Nc2ncccc2O)c(O)c2ccccc21` as the molecule, how does the Potency read?
Answer: The Potency was “inactive”.

Question: For `C#CCOCCOCCOCCNc1nc(N2CCN(C(=O)[C@H](C(C)C)n3cc(CCO)nn3)CC2)nc(N2CCN(C(=O)[C@H](C(C)C)n3cc(CCO)nn3)CC2)n1`, which Potency is on record?
Answer: The Potency was “inactive”.

Question: For `O=[N+]([O-])C(=c1ccc2c(c1)N1C3=C(CCCC3)CC3CCCCC31N=2)[N+](=O)[O-]` (configuration not stated), which Potency is on record?
Answer: The Potency was 2.94 µM (active).

Question: With `COc1cc(CO)ccc1OCC(=O)Nc1cccc2ccccc12` as the molecule, how does the Potency read?
Answer: Its Potency is “inactive”.

Question: With `O=C(CN1CCN(S(=O)(=O)c2ccc(F)cc2)CC1)NC1CC1` as the molecule, how does the Potency read?
Answer: Its Potency is “inactive”.

Question: For `COc1ccc(CCNC(=S)N2CCN(S(=O)(=O)c3ccc(Cl)cc3)CC2)cc1`, which Potency is on record?
Answer: The Potency was “inactive”.

Question: For `C=CCOc1ccc(/C=C/C(=O)OC(C)C(=O)Nc2ccc(NC(C)=O)cc2)cc1` (configuration not stated), which Potency is on record?
Answer: Its Potency is “inactive”.

Question: With `C#CCOCCOCCOCCNc1nc(N2CCN(C(=O)[C@H](CCC(=O)O)n3cc(C(N)CO)nn3)CC2)nc(N2CCN(C(=O)[C@H](CCCCN)n3cc(C(N)CC(C)C)nn3)CC2)n1` (some centres not stated) as the molecule, how does the Potency read?
Answer: The Potency was “inactive”.

Question: With `Cc1ccc(F)cc1NC(=O)CSCc1c(C)noc1C` as the molecule, how does the Potency read?
Answer: Its Potency is “inactive”.
